Test results reported in PubChem BioAssay (EPA / NIEHS).
Calls of active or inactive are those of the source. How the source made its calls: active means hit-call score of the fitted dose curve at least 0.9, where 1 is the maximum; inactive means score below 0.9.

Experiments:
Conditions in all cases: mRNA level, 48 h; actives raise or lower the signal
[1] = read-out: Forkhead box O3 (FOXO3), FOXO3 (gene 2309); experiment: LTEA_HepaRG_FOXO3: Life Technologies and Expression Analysis (LTEA) Assay for Forkhead box O3 (FOXO3) using HepaRG (AID 2283459)
Procedure, shortened: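 FOXO3 transcript measured by qRT-PCR (normalized to ACTB, GAPDH, POLR2A) after 48 h exposure of HepaRG cells in serum-free induction medium. Duplicates, eight half-log concentrations up to 100 uM, 0.5% DMSO; gain or loss fitted against DMSO.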

[2] = read-out: ABC Transporter (ABCB1), ABCB1 (gene 5243); experiment: LTEA_HepaRG_ABCB1: Life Technologies and Expression Analysis (LTEA) Assay for ABC Transporter (ABCB1) using HepaRG (AID 2283460)
Procedure, shortened: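 ABCB1 transcript level measured by TaqMan qRT-PCR against three housekeeping genes after 48 h chemical exposure of differentiated HepaRG cells. Top concentration 100 uM, half-log steps, eight points, 0.5% DMSO vehicle; bidirectional fit relative to DMSO.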

[3] = read-out: growth arrest and DNA damage 45 (GADD45B), GADD45B (gene 4616); experiment: LTEA_HepaRG_GADD45B: Life Technologies and Expression Analysis (LTEA) Assay for growth arrest and DNA damage 45 (GADD45B) using HepaRG (AID 2283461)
Procedure, shortened: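 qRT-PCR read-out (Fluidigm TaqMan, housekeeping-normalized) of mRNA change in human HepaRG cells after 48 h chemical exposure; 8-point curve, top 100 uM, half-log steps, 0.5% DMSO vehicle; gain or loss fitted relative to DMSO baseline.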

[4] = read-out: ABC Transporter (ABCC3), ABCC3 (gene 8714); experiment: LTEA_HepaRG_ABCC3: Life Technologies and Expression Analysis (LTEA) Assay for ABC Transporter (ABCC3) using HepaRG (AID 2283462)
Procedure, shortened: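 qRT-PCR read-out of ABCC3 transcript, normalized to three housekeeping genes (ACTB, GAPDH, POLR2A), after 48 h chemical exposure of human HepaRG cells. Eight half-log concentrations, highest 100 uM, in 0.5% DMSO; gain or loss fitted relative to DMSO baseline.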

[5] = read-out: ABC Transporter (ABCB11), ABCB11 (gene 8647); experiment: LTEA_HepaRG_ABCB11: Life Technologies and Expression Analysis (LTEA) Assay for ABC Transporter (ABCB11) using HepaRG (AID 2283463)
Procedure, shortened: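 ABCB11 transcript levels quantified by TaqMan qRT-PCR against three housekeeping genes after 48 h chemical exposure of HepaRG cultures. Concentrations up to 100 uM in half-log steps, 0.5% DMSO vehicle; both induction and suppression scored.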

[6] = read-out: ABC Transporter (ABCC2), ABCC2 (gene 1244); experiment: LTEA_HepaRG_ABCC2: Life Technologies and Expression Analysis (LTEA) Assay for ABC Transporter (ABCC2) using HepaRG (AID 2283464)
Procedure, shortened: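 qRT-PCR (TaqMan, Fluidigm array) read-out of ABCC2 mRNA, normalized to three housekeeping genes. Differentiated HepaRG cells were treated 48 h in serum-free induction medium with 8-point half-log series from 100 uM in 0.5% DMSO; curves fitted bidirectionally relative to DMSO.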

[7] = read-out: Broad substrate specificity ATP-binding cassette transporter ABCG2 (Homo sapiens) (UniProt Q9UNQ0); experiment: LTEA_HepaRG_ABCG2: Life Technologies and Expression Analysis (LTEA) Assay for ABC Transporter (ABCG2) using HepaRG (AID 2283465)
Procedure, shortened: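 ABCG2 transcript was quantified by TaqMan qRT-PCR against three housekeeping genes in HepaRG cells. Cells were treated in duplicate for 48 h across an 8-point half-log series up to 100 uM, with 0.5% DMSO vehicle. Gain or loss versus DMSO was fit.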

[8] = read-out: ATP-citrate lyase (ACLY), ACLY (gene 47); experiment: LTEA_HepaRG_ACLY: Life Technologies and Expression Analysis (LTEA) Assay for ATP-citrate lyase (ACLY) using HepaRG (AID 2283466)
Procedure, shortened: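 ACLY mRNA quantified by qRT-PCR on Fluidigm arrays against three housekeeping genes, after 48 h chemical treatment of HepaRG cells (top concentration 100 uM, half-log steps, 0.5% DMSO vehicle). Up- or down-regulation fitted relative to DMSO.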

[9] = read-out: Peroxisomal acyl-coenzyme A oxidase 1 (ACOX1) gene, ACOX1 (gene 51); experiment: LTEA_HepaRG_ACOX1: Life Technologies and Expression Analysis (LTEA) Assay for Peroxisomal acyl-coenzyme A oxidase 1 (ACOX1) gene using HepaRG (AID 2283467)
Procedure, shortened: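 ACOX1 transcript levels were quantified by TaqMan qRT-PCR against three housekeeping genes after 48 h chemical exposure of differentiated human HepaRG cells. Exposure used eight half-log steps topping at 100 uM, 0.5% DMSO vehicle, in duplicate. Bidirectional curve fits were made relative to DMSO.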

[10] = read-out: Alkaline Phosphatase, Placental (ALPP) gene, ALPP (gene 250); experiment: LTEA_HepaRG_ALPP: Life Technologies and Expression Analysis (LTEA) Assay for Alkaline Phosphatase, Placental (ALPP) gene using HepaRG (AID 2283468)
Procedure, shortened: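 qRT-PCR readout of ALPP mRNA (Fluidigm TaqMan), normalized to ACTB/GAPDH/POLR2A, after 48 h chemical exposure of HepaRG cells; 8-point half-log series, top 100 uM, 0.5% DMSO vehicle. Bidirectional curve fit versus DMSO baseline.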

[11] = read-out: Bcl-2 (BAD) gene, BAD (gene 572); experiment: LTEA_HepaRG_BAD: Life Technologies and Expression Analysis (LTEA) Assay for Bcl-2 (BAD) gene using HepaRG (AID 2283469)
Procedure, shortened: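 Read-out: qRT-PCR of BAD mRNA, normalized to three housekeeping genes. Human HepaRG cultures got 48 h chemical exposure in 0.5% DMSO, duplicate eight-point half-log series topping at 100 uM. Gain or loss of signal fitted versus DMSO vehicle.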

[12] = read-out: Bcl-2 (BAX) gene, BAX (gene 581); experiment: LTEA_HepaRG_BAX: Life Technologies and Expression Analysis (LTEA) Assay for Bcl-2 (BAX) gene using HepaRG (AID 2283470)
Procedure, shortened: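 qRT-PCR read-out of BAX mRNA, normalized to three housekeeping genes, after 48 h chemical exposure of human HepaRG cells in serum-free induction medium; eight-point half-log series, top 100 uM, 0.5% DMSO vehicle; bidirectional fit versus DMSO.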

[13] = read-out: adenosine kinase (ADK) gene, ADK (gene 132); experiment: LTEA_HepaRG_ADK: Life Technologies and Expression Analysis (LTEA) Assay for adenosine kinase (ADK) gene using HepaRG (AID 2283471)
Procedure, shortened: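 Following 48 h exposure of HepaRG cells in 0.5% DMSO (top concentration 100 uM, duplicate wells), ADK mRNA induction or suppression was measured by qRT-PCR, normalised to ACTB/GAPDH/POLR2A, and fitted bidirectionally relative to vehicle.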

[14] = read-out: Alpha-fetoprotein (AFP) gene, AFP (gene 174); experiment: LTEA_HepaRG_AFP: Life Technologies and Expression Analysis (LTEA) Assay for Alpha-fetoprotein (AFP) gene using HepaRG (AID 2283472)
Procedure, shortened: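 qRT-PCR (Fluidigm TaqMan) readout of AFP transcript, normalized to three housekeeping genes, fitted bidirectionally against 0.5% DMSO baseline. HepaRG cells received chemicals for 48 h in serum-free induction medium, top concentration 100 uM, half-log steps.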

[15] = read-out: BCL2L11 (gene 10018); experiment: LTEA_HepaRG_BCL2L11: Life Technologies and Expression Analysis (LTEA) Assay for Bcl-2 (BCL2L11) gene using HepaRG (AID 2283473)
Procedure, shortened: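 HepaRG, 48 h exposure, 8-pt half-log series from 100 uM in 0.5% DMSO, duplicates; qRT-PCR (Fluidigm TaqMan) for BCL2L11, housekeeping-normalized; bidirectional curve fit relative to DMSO baseline.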

[16] = read-out: Apolipoprotein A-V (APOA5) gene, APOA5 (gene 116519); experiment: LTEA_HepaRG_APOA5: Life Technologies and Expression Analysis (LTEA) Assay for Apolipoprotein A-V (APOA5) gene using HepaRG (AID 2283474)
Procedure, shortened: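 HepaRG, 48 h chemical exposure in serum-free induction medium, 8-pt half-log series (top 100 uM), 0.5% DMSO vehicle, duplicates. Readout: APOA5 mRNA by qRT-PCR, housekeeping-normalized; bidirectional fit vs DMSO baseline.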

[17] = read-out: Apoptosis regulator Bcl-2 (Homo sapiens) (UniProt P10415); experiment: LTEA_HepaRG_BCL2: Life Technologies and Expression Analysis (LTEA) Assay for Bcl-2 gene using HepaRG (AID 2283475)
Procedure, shortened: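 qRT-PCR read-out (Fluidigm TaqMan) of BCL2 transcript, normalised to three housekeeping genes, after 48 h chemical exposure of HepaRG cells; 8-point half-log series, top 100 uM, 0.5% DMSO vehicle. Gain or loss of signal fitted relative to DMSO baseline.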

[18] = read-out: Bcl-2 (BID) gene, BID (gene 637); experiment: LTEA_HepaRG_BID: Life Technologies and Expression Analysis (LTEA) Assay for Bcl-2 (BID) gene using HepaRG (AID 2283476)
Procedure, shortened: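 HepaRG, 48 h exposure, 8-pt half-log series, top 100 uM, 0.5% DMSO vehicle, duplicates. Readout: BID mRNA by TaqMan qRT-PCR; housekeeping-normalized; bidirectional curve fit vs DMSO baseline.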

[19] = read-out: Caspase-3 (Homo sapiens) (UniProt P42574); experiment: LTEA_HepaRG_CASP3: Life Technologies and Expression Analysis (LTEA) Assay for cysteine-aspartic acid protease (CASP3) using HepaRG (AID 2283477)
Procedure, shortened: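 HepaRG, 48 h exposure, 8 conc. (top 100 uM, half-log steps, duplicate), 0.5% DMSO vehicle; qRT-PCR of CASP3 transcript, housekeeping-normalised (ACTB/GAPDH/POLR2A); bidirectional curve fit vs DMSO baseline.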

[20] = read-out: Cytochrome P450 (CYP24A1), CYP24A1 (gene 1591); experiment: LTEA_HepaRG_CYP24A1: Life Technologies and Expression Analysis (LTEA) Assay for Cytochrome P450 (CYP24A1) using HepaRG (AID 2283478)
Procedure, shortened: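 qRT-PCR read-out: CYP24A1 transcript levels normalized to three housekeeping genes, bidirectional curve fits against 0.5% DMSO baseline. Human HepaRG cells treated 48 h with chemicals at eight concentrations from 100 uM in half-log steps.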

Measured: AC50

Caspase-3 (Homo sapiens), sequence (P42574 whole entry, looked up): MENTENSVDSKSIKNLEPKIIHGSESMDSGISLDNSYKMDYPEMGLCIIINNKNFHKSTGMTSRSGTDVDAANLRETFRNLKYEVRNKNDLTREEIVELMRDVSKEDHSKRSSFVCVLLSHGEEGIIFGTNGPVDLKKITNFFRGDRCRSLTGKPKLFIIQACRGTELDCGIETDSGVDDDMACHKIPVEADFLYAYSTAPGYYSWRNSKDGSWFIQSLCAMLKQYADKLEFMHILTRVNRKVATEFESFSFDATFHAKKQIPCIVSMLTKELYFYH
Apoptosis regulator Bcl-2 (Homo sapiens), sequence (P10415 whole entry, looked up): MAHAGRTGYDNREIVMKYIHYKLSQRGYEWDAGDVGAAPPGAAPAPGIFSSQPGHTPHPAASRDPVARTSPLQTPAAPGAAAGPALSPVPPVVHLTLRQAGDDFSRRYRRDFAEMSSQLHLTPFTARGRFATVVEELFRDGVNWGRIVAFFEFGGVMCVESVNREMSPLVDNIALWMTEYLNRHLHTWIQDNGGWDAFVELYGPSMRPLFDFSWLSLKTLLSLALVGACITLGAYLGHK
Broad substrate specificity ATP-binding cassette transporter ABCG2 (Homo sapiens), sequence (Q9UNQ0 whole entry, looked up): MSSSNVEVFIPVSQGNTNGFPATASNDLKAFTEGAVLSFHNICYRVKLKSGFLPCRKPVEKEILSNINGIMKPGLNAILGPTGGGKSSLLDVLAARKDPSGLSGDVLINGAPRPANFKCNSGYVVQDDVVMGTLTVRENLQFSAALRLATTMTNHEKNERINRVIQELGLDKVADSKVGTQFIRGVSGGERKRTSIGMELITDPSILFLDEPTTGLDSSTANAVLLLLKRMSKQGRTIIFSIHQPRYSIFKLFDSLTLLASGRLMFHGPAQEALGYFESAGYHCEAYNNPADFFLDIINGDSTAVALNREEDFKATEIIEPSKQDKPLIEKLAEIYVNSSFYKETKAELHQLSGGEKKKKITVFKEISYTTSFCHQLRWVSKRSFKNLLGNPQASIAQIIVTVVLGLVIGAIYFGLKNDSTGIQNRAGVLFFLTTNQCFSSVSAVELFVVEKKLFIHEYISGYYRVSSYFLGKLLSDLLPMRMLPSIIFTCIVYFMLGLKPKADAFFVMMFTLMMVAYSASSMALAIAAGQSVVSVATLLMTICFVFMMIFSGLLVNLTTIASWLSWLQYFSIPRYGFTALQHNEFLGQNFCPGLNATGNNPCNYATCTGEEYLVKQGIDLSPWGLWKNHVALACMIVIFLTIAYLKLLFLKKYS

O=C1OC(=O)C2C3C=CC(C3)C12 (stereo not drawn)
inactive: all assays above

CC[C@H](C)C(=O)O[C@H]1C[C@@H](C)C=C2C=C[C@H](C)[C@H](CC[C@@H]3C[C@@H](O)CC(=O)O3)[C@H]21
active: [2] 12.7 µM | [5] 50 µM | [8] 14.8 µM | [16] 9.92 µM
not listed: [19]
inactive: all other assays above

O=C(O)CCN(C1(C(=O)NO)CCCC1)S(=O)(=O)c1ccc(Oc2ccc(F)cc2)cc1
inactive: all assays above

CC(C)CC(C)(O)C#CC(C)(O)CC(C)C (stereo not drawn)
active: [2] 16.7 µM
inactive: all other assays above

Cc1ccc(C)c(O)c1
not listed: [19]
inactive: all other assays above

Clc1nc(Cl)c(Cl)c(Cl)c1Cl
inactive: all assays above
